The source made the active and inactive calls.
What follows are molecules tested against Homeobox protein Hox-A13 (Mus musculus) (UniProt Q62424) (assay: disruptors of Hoxa13 oligonucleotide interaction – biochemical, fluorescence polarization, labeled oligonucleotide, primary screen (AID 1185)). Settings: Hoxa13:DNA binding, 15 min, higher = more signal, called active from +8 up or from −8 down.
Sequence of Homeobox protein Hox-A13 (Mus musculus) (Q62424 whole entry, looked up): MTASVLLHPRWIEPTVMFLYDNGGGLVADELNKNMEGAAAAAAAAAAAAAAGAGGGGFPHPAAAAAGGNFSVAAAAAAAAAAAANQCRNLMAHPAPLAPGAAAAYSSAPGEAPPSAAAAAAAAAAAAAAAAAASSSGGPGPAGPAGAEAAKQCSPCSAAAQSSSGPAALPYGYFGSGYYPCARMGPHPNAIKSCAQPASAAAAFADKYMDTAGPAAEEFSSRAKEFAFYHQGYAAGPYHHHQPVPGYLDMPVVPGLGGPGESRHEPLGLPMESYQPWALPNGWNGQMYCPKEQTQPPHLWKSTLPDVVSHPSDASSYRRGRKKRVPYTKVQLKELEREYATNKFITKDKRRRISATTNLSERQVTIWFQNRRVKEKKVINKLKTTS

Row | Compound | z-score
1 | CCOC(=O)[C@H](CC(C)C)NC(=O)CCC1CC(OC(=O)NCCc2ccc(F)cc2)CC2(CCCC(COC(=O)NCCOC)O2)O1 (stereo partly drawn) | -6.12 (inactive)
2 | CO[C@@H]1COC(=O)[C@@H]2CCCN2C(=O)[C@@H](C)COC(=O)CCC[C@H]1C | 0.694 (inactive)
3 | CC(=O)OC[C@H]1O[C@H](CC=NOC[C@@H](O)[C@H]2O[C@@H]3OC(C)(C)O[C@@H]3[C@H]2O)C=C[C@@H]1OC(C)=O | -0.147 (inactive)
4 | O=C1[C@H]2[C@H]3[C@H](O)[C@H](O)CC(=NO[C@@H]4O[C@H](CO)[C@@H](O)[C@H](O)[C@H]4O)[C@@H]3CC[C@H]2C(=O)N1c1cccc(Oc2ccccc2)c1 | -1.14 (inactive)
5 | CC(C)=NOC(C)CN1CCCc2nc(C)c(C)cc21 (stereo not drawn) | -8.04 (active)
6 | O=C1C[C@@H](O)[C@@H](O)[C@@H]2[C@@H]3C(=O)N(c4ccc(F)cc4F)C(=O)[C@@H]3CC[C@H]12 | -0.55 (inactive)
7 | COC(=O)[C@H](C)NC(=O)CCC1CC(OC(=O)NCc2cccc3ccccc23)CC2(CCCC(COC(=O)NCCc3ccccc3OC)O2)O1 (stereo partly drawn) | -4.27 (inactive)
8 | CC(=O)OC[C@H]1O[C@H](CCON=C(C)CCN2CCCc3nc(C)c(C)cc32)C=C[C@@H]1OC(C)=O | -6.43 (inactive)
